# From PubChem BioAssay (EPA / NIEHS)
# “And” between values parts separate entries of the source, which are not always exact repeats. Identical values can stand only once. The source made the active and inactive calls. The calls were made as follows: active = hit-call score of the fitted dose curve at least 0.9, where 1 is the maximum; inactive = score below 0.9.
# Read-out: Interleukin-8 (IL8), CXCL8 (gene 3576)
# Assay: BSK_KF3CT_IL8: BioMAP Diversity Plus: KF3CT Assay for Interleukin-8 (IL8) Biomarker Activity (AID 2284254)
# Settings: primary human keratinocytes with fibroblasts
# Description: BSK_KF3CT is a cell-based, multiplexed-readout assay that uses keratinocytes and foreskin fibroblasts, a human skin primary cell co-culture, with measurements taken at 24 hours after chemical dosing in a 96-well plate.BSK_KF3CT_IL8 is an assay component measured in the BSK_KF3CT assay. It measures IL-8 antibody related to regulation of gene expression using ELISA technology.Data from the assay component BSK_KF3CT_IL8 was analyzed at the endpoint, BSK_KF3CT_IL8, in the positive analysis fitting direction relative to DMSO as the negative control and baseline of activity. Using a type of binding reporter, gain or loss-of-signal activity can be used to understand protein changes. To generalize the intended target to other relatable targets, this assay endpoint is annotated to the 'cytokine' intended target family, where the subfamily is 'interleukins'.
# The levels of cell surface (or secreted, indicated by the prefix "s") biomarker endpoints were measured by ELISA. Overt cytotoxicity to cells in confluent adherent cultures (all systems other than the BT system) was assessed by measuring total protein levels using sulforhodamine B (SRB) staining in parallel cultures at the time of biomarker measurements, indicated as SRB endpoints. For proliferation assays for adherent cell types, individual cell types are cultured at sub-confluence and relative cell numbers quantified by SRB staining at time points optimized for each system (48 h: 3C and CASM3C systems; 72 h: BT and HDF3CGF systems; 96 h: SAg system). SRB was performed by staining cells with 0.1% SRB after fixation with 10% TCA and reading wells at 560 nm.Viability and proliferation of PBMC (T cells) was quantified by Alamar Blue reduction for the SAg and BT systems. For PBMC viability (referred to as PBMC Cytotoxicity within the assay endpoint names), cells were plated (75,000/well in a 96-well plate) and then chemical samples added for 1 h before addition of activators, SEB and TSST-1 (20 ng/mL final concentration each). Cells were incubated for 90 h. Then, Alamar Blue (20 uL/well) (Invitrogen, Cat DAL1100) was added for 6 h, and the plates were read with a fluorescence microplate reader at 546/580 nm (excitation/emission). For PBMC proliferation, cells were plated and activated as above but incubated for only 16 h prior to addition of Alamar Blue. Plates were read after 6 h.
SMILES,outcome,AC50
CC(O)C(F)(F)C(F)(F)F (stereo not given),inactive,
C=CC(=O)OCC(F)(F)C(F)F,inactive,
O=C(O)C(F)(F)C(F)(F)C(=O)O,inactive,
OCC(F)(F)OC(F)(F)C(F)(F)OC(F)(F)C(F)(F)OC(F)(F)F,,46.5 µM (active) and 50.9 µM (active)
FC(F)(F)C(F)(C(F)(F)F)C(F)(F)C(F)(F)CC1CO1 (stereo not given),inactive,
COC(=O)C(F)(F)C(F)(F)OC(F)(C(F)(F)F)C(F)(F)OC(F)=C(F)F (stereo not given),inactive,
OCC(F)(F)OC(F)(F)C(F)(F)OC(F)(F)C(F)(F)OC(F)(F)CO,inactive,
O=C(O)C(F)(F)OC(F)(F)C(F)(F)OC(F)(F)C(=O)O,inactive,
O=S(=O)(F)C(F)(F)C(F)(F)C(F)(F)C(F)(F)C(F)(F)C(F)(F)C(F)(F)C(F)(F)F,inactive,
O=C(O)C(F)(F)OC(F)(F)C(F)(F)OC(F)(F)F,inactive,
NC(=O)C(F)(F)C(F)(F)F,inactive,
COP(=O)(CCC(=O)NCO)OC,inactive,
O=C(O)C=CC(F)(C(F)(F)F)C(F)(F)F,inactive,
O=C(O)C(F)(OC(F)(F)C(F)(F)C(F)(F)F)C(F)(F)F (stereo not given),inactive,
OCC(F)(F)OC(F)(F)C(F)(F)OC(F)(F)CO,inactive,
